The text below walks through data of PubChem BioAssay (NCATS).

The structures appear in SMILES notation. Results filed as inconclusive are left out. Active and inactive are the calls of the source. Calls come from the whole dose curve; as a rule, active = well fitted curve in the direction sought with a large enough effect; inconclusive = small, poorly fitted or top-dose-only effect, or another doubt; inactive = no such curve, though single readings can be large; an effect the other way counts as inactive or inconclusive.

Nuclear receptor subfamily 1 group I member 3 (Homo sapiens), sequence (Q14994 whole entry, looked up): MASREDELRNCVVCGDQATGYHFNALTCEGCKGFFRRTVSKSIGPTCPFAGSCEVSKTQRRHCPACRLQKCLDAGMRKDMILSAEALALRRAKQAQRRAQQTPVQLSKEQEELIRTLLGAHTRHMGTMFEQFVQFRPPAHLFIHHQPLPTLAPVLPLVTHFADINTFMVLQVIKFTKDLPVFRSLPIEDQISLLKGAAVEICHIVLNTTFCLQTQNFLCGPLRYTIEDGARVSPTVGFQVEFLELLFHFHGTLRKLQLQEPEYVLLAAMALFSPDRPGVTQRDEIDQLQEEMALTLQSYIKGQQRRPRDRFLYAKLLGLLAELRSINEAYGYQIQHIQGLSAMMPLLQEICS

System in the first assay: not listed separately
Nature of the assay: Viability counterscreen for agonist of constitutive androstane receptor (CAR) against the NCATS DSHEA and TCM libraries (AID 1794838).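 Note: HepG2 cells with CYP2B6 reporter and hCAR plus 0.75 µM PK11195 antagonist.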 The following applies: HepG2 cell viability counterscreen, CAR agonist assay, co-treated with 0.75 µM CAR antagonist; series mostly up to 40 µM. The method in brief:
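Cell health was measured as CellTiter-Fluor signal in HepG2-CYP2B6-hCAR cells treated for 24 h with substances alongside the hCAR antagonist PK11195 (0.75 uM final).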
Consider `O=c1ccc2ccccc2o1`, for which the outcome was inactive.
On to `C/C=C/c1ccc(OC)cc1`, for which the result was inactive.
With `C=CCc1ccc(O)c(OC)c1`, the result was inactive.
Turning to `Nc1ccc(C(=O)O)cc1`, the result was inactive.
For `Nc1nc2ncc(CNc3ccc(C(=O)N[C@@H](CCC(=O)O)C(=O)O)cc3)nc2c(=O)[nH]1`, the outcome was inactive.

The next assay concerns the target Nuclear receptor subfamily 1 group I member 3 (Homo sapiens) (UniProt Q14994). As to the kind of experiment: Primary qHTS for agonist of constitutive androstane receptor (CAR) against the NCATS DSHEA and TCM libraries (AID 1794839).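 Note: HepG2 cells expressing human CAR with a CYP2B6 reporter plus PK11195 antagonist; luciferase reporter luminescence read with ONE-Glo.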 The following applies: CAR agonist reporter cells, qHTS luminescence, CAR antagonist co-added at 0.75 µM; series mostly up to 40 µM. The method in brief:
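qHTS, agonist mode: HepG2-CYP2B6-hCAR, 2,500 cells/well, 5 h attach; cpds + PK11195 0.75 µM final; 24 h, 37 °C, 5% CO2. Readouts: CellTiter-Fluor (405/540 nm), then ONE-Glo luminescence.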
In the case of `O=c1ccc2ccccc2o1`, the result was inactive.
Turning to `C/C=C/c1ccc(OC)cc1`, the compound was classed as inactive.
Consider `C=CCc1ccc(O)c(OC)c1`, for which the outcome was inactive.
In the case of `Nc1ccc(C(=O)O)cc1`, the outcome was inactive.
Take `Nc1nc2ncc(CNc3ccc(C(=O)N[C@@H](CCC(=O)O)C(=O)O)cc3)nc2c(=O)[nH]1`: the call was inactive.

System in another assay: not listed separately
As to the kind of experiment: HepG2 viability counterscreen (readout 2: ATP content) against the NCATS DSHEA and TCM libraries (AID 1794840). The following applies: ATP content luminescence; series mostly up to 27.3 µM. The method in brief: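 Same wells read twice: first fluorescence from cleaved GF-AFC substrate (25 uM final, 30 min, 37C) for live-cell protease, then CellTiter-Glo luminescence after 30 min at room temperature for ATP. HepG2 cells were exposed ~24 h to substances.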
Turning to `O=c1ccc2ccccc2o1`, the compound was called inactive.
On the same count and under the same terms, with `C/C=C/c1ccc(OC)cc1` the entry was “inactive”.
Turning to `C=CCc1ccc(O)c(OC)c1`, the compound was called inactive.
Still for that read-out and setting: the result for `Nc1ccc(C(=O)O)cc1` reads “inactive”; that for `Nc1nc2ncc(CNc3ccc(C(=O)N[C@@H](CCC(=O)O)C(=O)O)cc3)nc2c(=O)[nH]1`, “inactive”.
